A number with no mark means an inactive call. The source made the active and inactive calls.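 How the source made its calls: active means IC50 below 10 µM at human M5 in a calcium flux test, acting as a negative modulator; inactive means the rest.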

Chain of Muscarinic acetylcholine receptor M5 (Homo sapiens) (P08912 whole entry, looked up): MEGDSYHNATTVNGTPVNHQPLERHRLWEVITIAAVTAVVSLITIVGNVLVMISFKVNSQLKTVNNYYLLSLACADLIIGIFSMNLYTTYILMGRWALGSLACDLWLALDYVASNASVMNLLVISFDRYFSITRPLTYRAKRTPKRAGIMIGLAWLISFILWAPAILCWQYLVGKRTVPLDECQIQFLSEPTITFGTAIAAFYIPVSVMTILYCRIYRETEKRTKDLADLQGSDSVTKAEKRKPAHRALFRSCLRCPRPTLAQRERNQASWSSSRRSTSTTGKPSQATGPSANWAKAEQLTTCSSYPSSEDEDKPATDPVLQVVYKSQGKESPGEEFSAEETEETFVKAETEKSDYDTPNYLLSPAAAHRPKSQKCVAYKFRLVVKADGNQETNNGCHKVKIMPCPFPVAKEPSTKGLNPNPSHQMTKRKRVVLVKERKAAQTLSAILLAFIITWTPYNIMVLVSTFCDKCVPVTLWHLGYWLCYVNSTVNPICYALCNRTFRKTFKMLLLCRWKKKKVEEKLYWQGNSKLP

The assay addresses Muscarinic acetylcholine receptor M5 (Homo sapiens) (UniProt P08912). Put plainly: inhibition of ACh-evoked M5 calcium signal – cell-based, single concentration, human M5 (AID 743025). As to conditions: CHO-K1 hM5, ACh EC80 calcium flux, Fluo-4; at 10 µM; hits give low values. For orientation: Calcium assays in cells follow changes in intracellular calcium, usually with a dye or a luminescent sensor.
For `C[C@H]1CN(Cc2ccccc2)[C@]2(c3ccc(Cl)cc3)c3ccccc3C(=O)N12`, the activity remaining is 73.1%. Then `Cc1ccc(C23c4ccccc4C(=O)N2CCN3C(=O)c2ccccc2)cc1` (stereo unspecified), with 53.2% (active); and `O=C(c1ccc(F)c(F)c1)N1CCN2C(=O)c3ccccc3C12c1ccc(O)cc1` (stereo unspecified), with 65.9%; and `O=C(c1cccnc1)N1CCN2C(=O)c3ccccc3C12c1ccc(Cl)cc1` (stereo unspecified), with 82.6%. As to `CCCN1C(=O)c2ccccc2C1c1ccccc1` (stereo unspecified), the activity remaining is 86.1%. In the case of `O=C(c1cc(F)cc(F)c1)N1CCN2C(=O)c3ccccc3C12c1ccccc1` (stereo unspecified), the activity remaining was 4.21% (active). Take `COc1ccc(C(=O)N2CCN3C(=O)c4ccccc4C23c2ccc(Cl)cc2)cc1F` (stereo unspecified): the activity remaining was 74%. Then `Cc1ccc(C23c4ccccc4C(=O)N2CCN3C(=O)c2ccc(F)cc2)cc1` (stereo unspecified), with 14.1% (active); and `COc1ccc(C(=O)N2CCN3C(=O)c4ccccc4C23c2ccccc2)cc1` (stereo unspecified), with 77.7%; and `O=C(c1cc(F)cc(F)c1)N1CCN2C(=O)c3ncccc3C12c1ccccc1` (stereo unspecified), with 75.2%. As for `O=C(c1ccc(Br)cc1)c1ccccc1C(=O)N1CCCN(C(=O)c2ccccc2)CC1`, the activity remaining was 78.1%. `O=C1c2ccccc2C2(c3ccccc3)NCCN12` (stereo unspecified): the activity remaining is 89.3%. Then `O=C(c1ccccc1)c1ccccc1C(=O)N1CCN(C(=O)c2ccccc2)CC1`, with 85.5%; and `O=C(c1ccc(-c2ccccc2)cc1)N1CCN2C(=O)c3ccccc3C12c1ccccc1` (stereo unspecified), with 62.7%. Take `O=C(c1ccc(F)c(F)c1)N1CCc2ccccc2C1c1ccc(Cl)cc1` (stereo unspecified): the activity remaining was 67.4%. Consider `O=C1c2ccccc2C2(c3ccccc3)N1CCN2C(=O)C1CC1` (stereo unspecified), for which the activity remaining was 86.4%.

With `O=C(c1ccncc1)N1CCN2C(=O)c3ccccc3C12c1ccccc1` (stereo unspecified), the activity remaining was 98.6%. Regarding `O=C(c1cccc(C(F)(F)F)c1)N1CCN2C(=O)c3ccccc3C12c1ccccc1` (stereo unspecified), the activity remaining was 6.77% (active).

`COc1ccc(C23c4ccccc4C(=O)N2CCN3C(=O)c2cccc(C)c2)cc1` (stereo unspecified): the activity remaining was 61.1%. In the case of `Cc1ccc(C(=O)N2CCCN3C(=O)c4ccccc4C23c2ccc(Cl)cc2)cc1` (stereo unspecified), the activity remaining is 74.8%.

As for `O=C1c2ccccc2C(c2ccccc2)N1c1ccccc1` (stereo unspecified), the activity remaining was 82.3%. For the compound `O=C1c2ccccc2C2(c3ccccc3)N1CCN2C(=O)C1CCCC1` (stereo unspecified), the activity remaining is 97.8%. With `COc1ccc(C23c4ccccc4C(=O)N2CCN3C(=O)c2ccccc2)cc1` (stereo unspecified), the activity remaining is 73%. Then `O=C(c1ccc(F)c(F)c1)N1CCN2C(=O)c3ncccc3C12c1ccccc1` (stereo unspecified), with 66.4%; and `O=C(c1cccc(F)c1)N1CCN2C(=O)c3ccccc3C12c1ccccc1` (stereo unspecified), with 86%; and `CSc1ccc(C23c4ccccc4C(=O)N2CCN3C(=O)c2ccc(F)c(F)c2)cc1` (stereo unspecified), with 14.6% (active).

As for `O=C(c1ccccc1)N1CCN2C(=O)c3ccccc3C12c1ccccc1` (stereo unspecified), the activity remaining was 74.8%.

For the compound `O=C(Nc1ccc(Cl)cc1)N1CCCN2C(=O)c3ccccc3C12c1ccccc1` (stereo unspecified), the activity remaining was 84.5%. Consider `O=C(c1ccccc1)N1CCN2C(=O)c3ncccc3C12c1ccccc1` (stereo unspecified), for which the activity remaining is 78.7%. Consider `O=C(c1ccccc1)N1CCN2C(=O)c3ccccc3C12c1ccc(F)cc1` (stereo unspecified), for which the activity remaining is 67.6% (active). Then `O=C(c1ccc(F)cc1)N1CCN2C(=O)c3ccccc3C12c1ccc(F)cc1` (stereo unspecified), with 69.7%; and `O=C1c2ccccc2C2(c3ccccc3)N1CCN2C(=S)Nc1cccc(Cl)c1` (stereo unspecified), with 93%.

With `O=C(c1ccc(OC(F)(F)F)cc1)N1CCN2C(=O)c3ncccc3C12c1ccccc1` (stereo unspecified), the activity remaining is 73.1%. Then `COc1ccc(C23c4ccccc4C(=O)N2CCN3C(=O)c2ccc(C)cc2)cc1` (stereo unspecified), with 68.4%. Take `O=C(c1ccc(Cl)cc1)N1CCCN2C(=O)c3ccccc3C12c1ccccc1` (stereo unspecified): the activity remaining is 54% (active). Consider `Cc1ccc(C23c4ccccc4C(=O)N2CCN3C(=O)c2cc(F)cc(F)c2)cc1` (stereo unspecified), for which the activity remaining was 2.43% (active).
